From PMC5540273 (PLoS ONE, 2017)

What was measured:
Details in all cases: concentration: 1 μM, replicates: in singlicate; n = 1
NEK4 = tested on: NEK4
NEK5 = tested on: NEK5
NEK6 = tested on: NEK6
NEK7 = tested on: NEK7
NEK9 = tested on: NEK9
NIK = tested on: T1, NIK
T1 construct: gene MAP3K14

NIM1 = tested on: T2, NIM1
T2 construct: gene MGC42105

NLK = tested on: NLK
OSR1 = tested on: T3, OSR1
T3 construct: gene OXSR1

PAK1 = tested on: PAK1
PAK2 = tested on: PAK2
PAK3 = tested on: PAK3
PAK4 = tested on: PAK4
PAK6 = tested on: PAK6
PAK7 = tested on: PAK7
PCTK1 = tested on: T4, PCTK1
T4 construct: gene CDK16

PCTK2 = tested on: T5, PCTK2
T5 construct: gene CDK17

PCTK3 = tested on: T6, PCTK3
T6 construct: gene CDK18

PDGFRA = tested on: PDGFRA
PDGFRB = tested on: PDGFRB
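Also: KINOMEscan kinase panel screen.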

Compound | %Inh (NEK4) [%] | %Inh (NEK5) [%] | %Inh (NEK6) [%] | %Inh (NEK7) [%] | %Inh (NEK9) [%] | %Inh (NIK) [%] | %Inh (NIM1) [%] | %Inh (NLK) [%] | %Inh (OSR1) [%] | %Inh (PAK1) [%] | %Inh (PAK2) [%] | %Inh (PAK3) [%] | %Inh (PAK4) [%] | %Inh (PAK6) [%] | %Inh (PAK7) [%] | %Inh (PCTK1) [%] | %Inh (PCTK2) [%] | %Inh (PCTK3) [%] | %Inh (PDGFRA) [%] | %Inh (PDGFRB) [%]
CCn1c(-c2nonc2N)nc2ccccc21 [SB-693162/GW549034] | 11 | 18 | 17 | 12 | 0 | 24 | 2 | 0 | 24 | 0 | 27 | 0 | 0 | 11 | 11 | 4 | 0 | 16 | 41 | 0
CCC(=O)c1c(-c2ccccc2)c2cc(Cl)ccc2c(=O)n1Cc1cc(C(=O)NC2CC2)n(C)n1 | 16 | 0 | 8 | 0 | 0 | 0 | 1 | 0 | 0 | 20 | 16 | 11 | 0 | 4 | 0 | 1 | 6 | 0 | 15 | 77
O=c1cc(N2CCOCC2)nc2n(Cc3ccc(F)c(Cl)c3)ccn12 [GSK2297099] | 0 | 9 | 0 | 61 | 64 | 0 | 17 | 14 | 6 | 5 | 5 | 0 | 0 | 13 | 11 | 6 | 10 | 2 | 7 | 17
Nc1ncnc2c1ncn2-c1cccc2ccccc12 [SKF-97184] | 0 | 0 | 0 | 0 | 0 | 2 | 13 | 0 | 0 | 3 | 56 | 0 | 0 | 0 | 0 | 0 | 100 | 10 | 0 | 7
Nc1nc(-c2ccccc2F)c(-c2ccnc3ccccc23)s1 [GW560459] | 0 | 0 | 0 | 8 | 53 | 17 | 22 | 27 | 4 | 18 | 18 | 14 | 0 | 0 | 0 | 9 | 0 | 13 | 0 | 6
Fc1cccc(CSc2nnc(-c3ccc4c(c3)CCO4)o2)c1 | 20 | 6 | 10 | 13 | 12 | 0 | 0 | 0 | 3 | 28 | 62 | 19 | 23 | 35 | 5 | 18 | 1 | 0 | 26 | 0
COc1cc2nccc(Nc3ccc(OCc4ccc(NC(C)=O)cc4)cc3)c2cc1OC.Cl [GW440135] | 0 | 0 | 0 | 100 | 94.8 | 16 | 24 | 10 | 0 | 0 | 0 | 0 | 9 | 0 | 0 | 9 | 0 | 0 | 93.1 | 99.6
CCS(=O)(=O)c1ccc(OC)c(Nc2ncc(-c3ccc(F)cc3)o2)c1.Cl [GW591947] | 0 | 9 | 0 | 0 | 11 | 0 | 5 | 22 | 4 | 0 | 13 | 0 | 0 | 0 | 14 | 4 | 0 | 16 | 0 | 24
